Assay outcomes as filed in PubChem.
MLLE-PAM2 inh: blocks PAM2 peptide binding to the PABP1 MLLE domain. P11940. GST-MLLE / FITC-PAM2 fluorescence polarization. inhibition, % at 20 µM. 0.36% of 360,000 active. AID 588489; in the data active means inhibition above about 35%, passing the limit was not always enough;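 further: plate controls were DMSO wells with GST-MLLE for no effect and wells lacking GST-MLLE protein for full effect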
eIF4H FP inh: inhibitors of RNA binding by human eIF4H; AID 2012; 0.94% of 290,000 active; eIF4H fluorescence polarization binding assay; inhibition, % at 35 µM;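 further: calls also rest on retests at 20 µM and on dose response follow-up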
PHOSPHO1 inh: blocks human PHOSPHO1 phosphatase activity | 1.1% of 290,000 active | Q8TCT1 | inhibition, % at 13.3 µM | AID 1565 | recombinant PHOSPHO1, absorbance phosphatase assay; in the data active means inhibition above about 60%
AI-2 QS mod: modulators of Vibrio harveyi AI-2 quorum sensing system; Vibrio harveyi JMH597 AI-2 luminescence/OD600 ratio, 9 h; active compounds read low; strain lacks LuxN and CqsS sensors; 0 = neutral-control median; activity change, % at 7.5 µM; 0.4% of 300,000 active; AID 2094; in the data active means activity change below about -75%, passing the limit was not always enough; inconclusive means no clear call, values can overlap the other calls;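 further: luminescence divided by OD600 gain over 9 h not by final OD600 alone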
PABP FP inh: blocks human PABP binding to poly(A) RNA | P11940 | fluorescence polarization | calls only at 35 µM | 1% of 290,000 active | AID 2014;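 further: calls also rest on retests at 20 µM and on dose response follow-up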
ABCB6 inh MLPCN: inhibitors of human ABC transporter ABCB6 | 0.19% of 360,000 active | AID 602162 | fluorescence ratio to DMSO, % at 10 µM | K562-ABCB6 porphyrin accumulation, flow cytometry, 1 h; active compounds read low | Q9NP58;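 active means fluorescence ratio to DMSO below 75%, the collection mean minus 3 SD; inconclusive means too few cells collected in the well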;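 further: signal is porphyrin accumulated inside mitochondria; 100% equals median channel fluorescence of DMSO control wells; lower ratio means ABCB6 inhibition with less porphyrin fluorescence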
Target sequence (Q9NP58 whole entry, looked up): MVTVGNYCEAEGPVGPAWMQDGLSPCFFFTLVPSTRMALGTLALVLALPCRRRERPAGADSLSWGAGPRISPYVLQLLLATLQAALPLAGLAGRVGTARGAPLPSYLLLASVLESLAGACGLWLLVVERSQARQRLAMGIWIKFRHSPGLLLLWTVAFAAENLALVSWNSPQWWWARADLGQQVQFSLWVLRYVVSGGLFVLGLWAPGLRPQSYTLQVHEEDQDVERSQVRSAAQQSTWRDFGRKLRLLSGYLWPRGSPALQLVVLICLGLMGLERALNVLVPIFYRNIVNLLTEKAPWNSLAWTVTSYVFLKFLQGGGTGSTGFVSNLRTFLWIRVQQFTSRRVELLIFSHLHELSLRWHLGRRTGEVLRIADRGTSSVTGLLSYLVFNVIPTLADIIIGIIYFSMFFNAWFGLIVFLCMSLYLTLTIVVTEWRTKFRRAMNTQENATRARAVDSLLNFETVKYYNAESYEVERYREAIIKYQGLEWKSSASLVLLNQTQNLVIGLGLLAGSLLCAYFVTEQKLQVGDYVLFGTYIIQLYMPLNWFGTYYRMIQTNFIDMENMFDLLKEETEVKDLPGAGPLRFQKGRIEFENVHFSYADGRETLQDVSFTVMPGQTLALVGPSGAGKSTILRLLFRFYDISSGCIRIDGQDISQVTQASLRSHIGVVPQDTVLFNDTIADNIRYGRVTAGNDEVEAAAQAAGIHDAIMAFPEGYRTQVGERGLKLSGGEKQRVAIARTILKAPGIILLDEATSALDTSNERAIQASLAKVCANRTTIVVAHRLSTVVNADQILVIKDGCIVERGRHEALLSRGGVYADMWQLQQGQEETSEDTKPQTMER
* marks the source's active call; other numbers are inactive results; i = inactive; ? = inconclusive; . = not tested or not shown; + = active, no number. Compounds with a hit are over-represented: about 2.6% of the library has one in this group of screens. Unless noted, how the calls were made is not given here.

SMILES	MLLE-PAM2 inh	eIF4H FP inh	PHOSPHO1 inh	AI-2 QS mod	PABP FP inh	ABCB6 inh MLPCN
CN1C(=O)SC(Nc2ccccc2C(=O)O)C1=O (centres undefined)	38.4*	3.3	29.6	39.2	i	101.0
Cc1ccc2[nH]c3c(c2c1)CN(C(=O)CN1CCSCC1)CC3	.	52.6*	47.0	11.7	+	.
COC(=O)c1ccccc1NC(=O)c1ccc2nccnc2c1	-21.1	54.5	-9.8	-1.5	+	99.0
Cc1ccn2cc(CC(=O)O)nc2c1	17.5	?	52.5	31.2	+	102.0
CC(=O)c1cccc(-c2ccnc3c2CC(C(=O)NCc2cccs2)O3)c1 (centres undefined)	8.8	.	.	.	.	99.0
CCOC(=O)[C@]12CCC=C1N(Cc1ccc3c(c1)OCO3)C(=O)[C@H](CC(=O)NCC13CC4CC(CC(C4)C1)C3)C2	.	.	.	.	.	96.0
O=C(N/N=C/c1cc(Br)cs1)c1c[nH]c2ccccc12	-4.1	2.1	25.9	-19.9	i	101.0
CCc1cc(C(=O)Cc2ccc(F)cc2)c(O)cc1O	1.9	5.3	-3.4	23.8	i	95.0
Cc1nc2ncccn2c1-c1csc(Nc2ccccc2)n1	31.7	-2.1	5.8	9.1	i	95.0
O=C(COC(=O)c1ccc(NS(=O)(=O)c2cccs2)cc1)NCc1ccco1	-6.3	99.7*	0.1	27.6	+	95.0
CCCS(=O)(=O)NC(=O)C1(C)CCN(C(=O)c2cccnc2Oc2ccccc2)C1 (centres undefined)	-3.7	.	.	.	.	103.0
O=C(Cc1ccc(Br)cc1)N(Cc1ccccc1)c1ccccn1	-12.1	-5.8	62.9*	15.1	i	100.0
COc1ccc(C2C(C#N)=C(N)SC(N)=C2C#N)cc1OC	124.3	?	34.5	25.4	?	91.0
CCCCn1nnnc1C1(C)CCC(=O)N1Cc1cc(OC)ccc1OC (centres undefined)	.	.	.	.	.	97.0
CC(C)CNC(=O)C1(C)CCCN1C(=O)c1c(Cl)cccc1Cl (centres undefined)	0.3	.	.	.	.	97.0
Cn1c(N)c(C(=O)COC(=O)c2cc(-c3ccco3)nc3ccccc23)c(=O)n(C)c1=O	6.2	?	-11.1	23.4	+	100.0
O=C1NC2(CCCC2)C(=O)N1CCS(=O)(=O)Oc1ccccc1	-5.0	4.7	64.7*	10.0	i	270.0
CCCCCCn1nc(C(=O)OCC(=O)c2c(N)n(C)c(=O)n(C)c2=O)c2ccccc2c1=O	-7.1	-9.9	60.9*	14.0	i	95.0
COc1cccc(-c2nc(-c3ccccc3)nc(N3CCN(C)CC3)c2C#N)c1	1.1	+	10.8	19.9	i	105.0
Cc1ccc(C(=O)CSc2ccccn2)cc1	21.2	3.8	82.7*	13.5	i	104.0
COC(=O)CCCC1=CC2=CC(=O)C(C)(OC(=O)c3cccs3)C(=O)C2=CN1CCN1CCOCC1 (centres undefined)	22.9	115.2	26.5	43.1	+	101.0
CCS(=O)(=O)c1ncc(Cl)c(C(=O)Nc2ccc(C)cc2)n1	26.6	-7.9	-28.3	-5.0	i	77.0
Cc1ccc(C2(CCNCc3ccc(N(C)C)cc3)CCOC(C(C)C)C2)cc1 (centres undefined)	-5.8	-1.5	63.6*	11.0	i	99.0
O=C(Nc1ccccc1)Nc1nnc([C@H]2C[C@H](O)[C@@H](CO)O2)s1	-11.9	.	.	.	.	88.0
Cc1ccccc1S(=O)(=O)NC(=O)C1(C)CCN1C(=O)CC1CCCC1 (centres undefined)	1.1	.	.	.	.	92.0
SMILES	MLLE-PAM2 inh	eIF4H FP inh	PHOSPHO1 inh	AI-2 QS mod	PABP FP inh	ABCB6 inh MLPCN
CCc1nc2c(OCC(N)=O)cccn2c1N(C)C(=O)c1cccs1	7.4	.	.	.	.	101.0
Cc1oc(-c2ccc(Cl)cc2)cc1-c1nn2c(-c3ccoc3C)nnc2s1	-18.3	85.1*	-6.8	42.4	+	99.0
Nc1nnc(CC(=O)N/N=C/c2cccc([N+](=O)[O-])c2)s1	-17.5	3.5	-34.6	10.1	i	121.0
COc1cccc(Nc2nc(-c3sc(N)nc3C)cs2)c1	-28.8	11.5	65.8*	12.5	i	101.0
CCOC(=O)c1ccc(N2N=C(C)/C(=C/C=C/c3ccco3)C2=O)cc1	4.7	?	-3.3	6.5	+	87.0
N#Cc1ccsc1NC(=O)COC(=O)c1ccc2ccccc2c1	-34.3	55.7	-6.7	-5.8	+	103.0
Nc1nnc(CC(=O)N/N=C/c2cc([N+](=O)[O-])cc(Br)c2O)s1	-86.3	85.9*	-32.1	21.6	+	97.0
Cc1cc(C)nc(SCc2csc(-c3ccccc3)n2)n1	6.2	-9.7	12.2	4.2	i	95.0
Cc1cc(C(=O)N2CCCC2(C)C(=O)NCC(C)C)nn1C(C)(C)C (centres undefined)	0.0	.	.	.	.	98.0
CCn1c(=O)c2c3c(sc2n2c(=S)[nH]nc12)CCC3	-60.3	-10.3	102.0*	32.9	i	91.0
CC(C)(C)c1ccc(Cn2nnc3c(=O)[nH]c(C4CCCN(C(=O)Cc5cccs5)C4)nc32)cc1 (centres undefined)	4.7	-11.6	50.0	18.1	i	93.0
O=C(CCc1c[nH]c2ccccc12)NCc1ccc2c(c1)OCO2	-16.0	-11.4	61.2*	7.4	i	99.0
O=C(O)c1ccccc1N=Nc1c(O)[nH]c2ccc([N+](=O)[O-])cc12	7.9	34.4	46.3	28.8	i	102.0
CC(C)S(=O)(=O)C1=NSC2=NC(=O)/C(=C\c3ccc(-c4cccc(C(=O)O)c4)o3)C(=N)N21	-76.5	62.4	37.3	.	+	93.0
COc1cccc(-n2nnc(S(=O)(=O)c3ccc(C)cc3)c2N)c1	-5.7	2.1	-25.8	-92.1*	i	100.0
O=C(NCCN1CCN(Cc2ccccc2)CC1)c1ccc(CS(=O)(=O)c2c(Cl)cccc2Cl)o1	9.4	.	.	.	.	97.0
NS(=O)(=O)c1ccc(N=Nc2ccc(=O)[nH]c2O)cc1	-4.7	90.2*	16.6	30.9	+	99.0
Cc1cccc(NC(=O)c2ccc(F)c(S(=O)(=O)N3CCC4(CC3)OCCO4)c2)c1	-0.8	-14.2	64.7*	0.4	i	104.0
CCOc1cccc2sc(NN)nc12	3.3	-4.4	60.9*	.	i	105.0
CCCC(C)C(=O)Nc1nc(C)c(-c2csc(Nc3ccc(Cl)cc3)n2)s1 (centres undefined)	-17.6	8.4	20.1	22.7	i	101.0
CC1(C(=O)Nc2cccc3ncccc23)CCN1C(=O)Cc1ccc(-c2ccccc2)cc1 (centres undefined)	12.5	.	.	.	.	102.0
Cc1cc2cc(CNC(=O)c3ccc(S(=O)(=O)N4CCOCC4)cc3)ccc2n1C	46.8*	18.2	-10.0	2.3	i	96.0
NC(=S)NN=Cc1cc(-c2cccc(N)c2)ccn1	-0.6	.	.	.	.	100.0
CCC(=O)N1CCC1(C)C(=O)NS(=O)(=O)c1cccc(C#N)c1 (centres undefined)	2.0	.	.	.	.	105.0
Cc1ccc(NC(=O)CSc2ncn[nH]2)cc1	-36.6	-2.9	11.2	1.8	i	89.0
C=CCC1(CC=C)CCCN1Cc1nc(COc2ccccc2)no1	-30.6	59.3*	19.7	4.7	i	116.0
CCc1nnc(NC(=O)Cn2c(=O)oc3ccccc32)s1	-12.0	7.6	16.0	-6.8	i	96.0
